# Cycloheximide cs = counter-screen for Shiga toxin inhibitors: cycloheximide protein synthesis inhibition; cell reporter, cycloheximide protein synthesis inhibition counterscreen; max response, %; 300,000 tested, 12% active; in the data active means max response mostly above about 13%, no sharp cut-off; inactive means mostly below about 14%; further: read at 38.3 µM for the half of the compounds with a filed dose; 0% is about no effect
# Pf growth 96h = P. falciparum growth inhibition at 96 hour, primary screen for plastid delayed-death inhibitors. AID 504834. Potency, µM (titrated, usually from 28.7 µM), for inactives: at the highest dose activity change, negative = inhibition, hits mostly inhibitors. P. falciparum luciferase reporter growth, 96 h. 320,000 tested, 6.9% active; further: potency means the concentration at half of the fitted maximal effect; on the % scale 0 is the no-effect control and ±100 the full control effect
#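 Plates of compound plus infected erythrocytes (2% hematocrit, 0.05% parasitemia final) incubate 96 hours, 37 C, 5% CO2. Detection reagent added; reduced luminescence from the parasites' luciferase reporter flags inhibition.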
# NS1 function inh = blocks influenza NS1 protein function; Potency, µM (doses to about 46.1 µM), for inactives: at the highest dose activity, positive = more growth; 270,000 tested, 0.4% active; calls by dose curve; further: potency means the concentration at half of the fitted maximal effect; actives are rising curves; nearly all actives have a fitted effect of over 50% in size
#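 In this qHTS, NS1 from influenza A is expressed in budding yeast, where it slows growth. Cells are switched from glucose to 2% galactose medium (pH 6.0, -URA), treated with compound, and growth recovery is read at OD600.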
# Pf growth 48h = P. falciparum growth inhibition at 48 hours (one generation). P. falciparum luciferase growth in erythrocytes, 48 h. Potency, µM (series often up to 28.7 µM), without a hit: top-dose activity change, negative = inhibition, usual class: inhibitors. 310,000 tested, 5.9% active; further: potency means the concentration at half of the fitted maximal effect; on the % scale 0 is the no-effect control and ±100 the full control effect
#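 Luciferase-expressing P. falciparum in infected erythrocytes (2% hematocrit, 0.1% parasitemia final) in RPMI 1640/0.5% Albumax were exposed to compound for 48 hours at 37 C, 5% CO2; growth read as luminescence.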
# Shiga inhibitor = Shiga toxin inhibition; AID 2315; Vero cells, Shiga toxin protein synthesis inhibition reporter; 290,000 tested, 9.2% active; inhibition, % at 38.7 µM; in the data active means inhibition mostly above about 28%, no sharp cut-off; inactive means mostly below about 43%; further: 0% is about no effect
# An asterisk follows results filed as active; ? = inconclusive; nt = no result shown. In the library only some 21% were active in any assay of this set; here they are far more common. Unless noted, the call rests on the fitted dose curve; in most records, active means well fitted inhibition curve with a large enough effect; inconclusive means small, poorly fitted or top-dose-only effect, or another doubt; inactive means no such curve, though single readings can be large or run the other way.
SMILES,Cycloheximide cs,Pf growth 96h,NS1 function inh,Pf growth 48h,Shiga inhibitor
O=C(c1ccc(NC(=S)NCc2ccco2)cc1)N1CCOCC1,-2,-39%,6%,4%,-3
O=C(COc1ccccc1Br)NC1CCCC1,32*,0%,-3%,17%,78*
C=C(C)c1cccc(C(C)(C)NC(=O)Nc2nnc(C(C)C)s2)c1,1,12µM*,2%,27%,-1
CCCCN1C(=O)/C(=C/C=C2\SCCN2C)SC1=S,33*,-1%,nt,183%,67*
O=C(NCCc1ccccc1)C(=O)N/N=C/c1ccc2c(c1)OCO2,5,45%,19%,37%,20
Clc1ccccc1-c1nc2ccccc2[nH]1,53*,164%,-6%,75%,81*
O=C(O)CN1C(=O)/C(=C\c2cccc(OCc3ccc(Cl)cc3Cl)c2)SC1=S,22*,?,?,52%,68*
COc1cc(O)c(C(CCN2CCCC(C)C2)c2ccc3c(c2)OCO3)c(OC)c1 (configuration not stated),-9,0.59µM*,-9%,0.66µM*,-5
COc1ccc(NC(=O)c2nc(C)n(-c3ccc([N+](=O)[O-])cc3)n2)cc1,7,?,nt,-11%,-8
Clc1ccc(Cc2nc(-c3cccnc3)no2)cc1,17*,50%,-26%,19%,10
O=C(Cc1nc2ccccc2[nH]1)c1cccc([N+](=O)[O-])c1,38*,?,7%,12µM*,70*
COc1cc(O)c(C(CCN2CCOCC2)c2ccc3c(c2)OCO3)c(OC)c1 (configuration not stated),-3,2.3µM*,-1%,1.7µM*,-3
NNc1nc2ccccc2nc1C(F)(F)F,-2,-11%,-5%,-8%,-6
O=C(CCc1nnc2n(CCc3ccccc3)c(=O)c3ccccc3n12)NCCCN1CCCCC1,-1,3.7µM*,1%,-18%,17
CCOC(=O)Nc1ccccc1C(=O)N1CCOCC1,-5,8%,3%,22%,9
COC(=O)c1sccc1S(=O)(=O)Nc1ccc(C)cc1,16*,-21%,-7%,15%,2
C=CCNc1cnn(-c2ccccc2)c(=O)c1Cl,18*,4%,-1%,1%,79
CC1CN(C2CCN(C(=O)c3ccccc3)CC2)CC(C)O1 (configuration not stated),-7,-21%,-9%,4%,-34
Cc1nc([N+](=O)[O-])c(N2CCN(Cc3ccccc3)CC2)n1Cc1ccccc1,-5,17µM*,-1%,nt,-13
N#Cc1cn(CC(=O)N2CCc3ccccc3C2)c2ccccc12,2,nt,-3%,?,-6
CC(=O)Nc1ccc(/C=N/Nc2nncc3ccccc23)cc1,50*,149%,0%,211%,83*
CCNC(=O)Cc1c(OC)ccc2cc(Br)ccc12,-4,12%,-3%,-2%,-5
Cc1ccc(-c2csc(Nc3ccc(S(N)(=O)=O)cc3)n2)o1,10,1%,10%,-2%,-3
COc1ccc(NC(=O)Cn2c(=O)n(CC3CCCO3)c(=O)c3cc(OC)c(OC)cc32)c(OC)c1 (configuration not stated),-1,19%,4%,-4%,-6
CCOC1C(=O)NC(=O)N1Cc1ccccc1 (configuration not stated),2,64%,-1%,42%,-6
SMILES,Cycloheximide cs,Pf growth 96h,NS1 function inh,Pf growth 48h,Shiga inhibitor
O=C(c1cc(C2CC2)nn1-c1ccccc1)N1CCN(S(=O)(=O)c2cccc(F)c2)CC1,nt,?,nt,8.3µM*,nt
CC(=O)Nc1cc2nc(C)n(Cc3ccccc3)c2nc1C,-1,?,5%,nt,-6
Cc1cc(NC(=O)c2ccccc2)ccc1NC(=O)c1ccccc1Cl,2,-6%,8%,1%,nt
CCOc1ccc(S(=O)(=O)N(C)CC(=O)NC2CCCC2)cc1,-2,-1%,-9%,?,-6
Cc1ccc(C2CC(=O)Nc3cc4c(cc32)OCO4)o1 (configuration not stated),-3,nt,-5%,-12%,-5
C=CCOc1ccc(CNc2nccs2)cc1OC,26*,?,5%,37%,22*
COc1ccc(-c2ccc(SCC(=O)NC3CCCC3)nn2)cc1OC,27*,?,11%,15%,52*
CC(C)Nc1nc(NC(C)C)nc(N(C)C(N)=O)n1,23,12µM*,-2%,20%,-14
CCc1ccc(C(=O)NNc2cc(Cl)cc(Cl)c2)cc1,10,-19%,-40%,?,9
CCn1c(=O)n(CC)c2cc(N3CCCC3)c(NC(=O)c3cccc(OC)c3)cc21,-3,0.74µM*,-12%,?,4
COc1cccc(CN(Cc2ccco2)C(c2ccc(F)cc2)c2nnnn2C(C)(C)C)c1 (configuration not stated),9,?,-32%,1.7µM*,17
CC(NC(=O)c1ccccc1NC(=O)c1ccco1)C(=O)O (configuration not stated),76*,-20%,5%,165%,138*
Cc1ccc(C(=O)N2CCc3ccccc32)o1,57*,41%,-11%,151%,98*
O=C(NCCc1ccccc1F)C1CCC(=O)N(Cc2ccccc2F)C1 (configuration not stated),18*,51%,8%,20%,25*
CC(C)c1nc(SCC(=O)Nc2ccc(N3CCOCC3)cc2)c2ccccc2n1,-1,-20%,9%,?,-9
CCOC(=O)C1=C(C)NC(C)=C(C(=O)OCCNC(=O)c2cccnc2)C1c1cccc([N+](=O)[O-])c1 (configuration not stated),3,9.3µM*,-13%,?,16
CC1/C(=N/O)CC(c2ccccc2)NC1c1ccccc1 (configuration not stated),-3,?,3%,nt,-12
O=C(CCCc1nc2ccccc2s1)Nc1ccccc1,24,-32%,nt,-11%,24
O=C1c2ccccc2-c2onc3ccc(N4CCCC4)c1c23,-6,39%,nt,9.3µM*,11
O=C(CSc1n[nH]c(=O)n1-c1cccnc1)Nc1ccccc1,-2,29%,10%,-4%,33
C=CCn1cccc(C(=O)Nc2ccc(OC)cc2OC)c1=O,33,-3%,nt,65%,40
COCc1ccc(C(=O)N(C)CC2CCCN(CCc3ccc(OC)cc3)C2)o1 (configuration not stated),34*,?,-7%,5%,77*
COc1ccc(OCCSc2n[nH]c(N)n2)cc1,31*,nt,-1%,22%,49

# Source: PubChem
